Compounds without any hit were thinned out: in the full panel of roughly 79,000, 15% have a hit. Calls of active or inactive are those of the source. No stated cut-off is given here; in the data, active means growth inhibition above about 70%; inactive means the rest.
Columns and labels:
[1] = NCI Yeast Anticancer Drug Screen. Data for the mec2-1 strain (AID 157); settings: S. cerevisiae mec2-1 strain, hits give high values
Method in brief: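 Yeast mec2-1 mutant treated with compound. Readout: growth inhibition vs vehicle controls.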

[2] = NCI Yeast Anticancer Drug Screen. Data for the sgs1 mgt1 strain (AID 161);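 further: 0% = growth of cultures given vehicle only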; settings: S. cerevisiae sgs1 mgt1 strain, hits give high values
Method in brief: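 Mutant yeast exposed to compound; growth scored against vehicle-only wells.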

[3] = NCI Yeast Anticancer Drug Screen. Data for the CLN2oe strain (AID 163);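 further: 0% = growth of vehicle-only control cultures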; settings: S. cerevisiae CLN2oe strain, hits give high values
Method in brief: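 Read-out: yeast growth inhibition, expressed relative to vehicle-only controls. The strain bears an engineered cell-cycle alteration.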

[4] = NCI Yeast Anticancer Drug Screen. Data for the cln2 rad14 strain (AID 165);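 further: 0% = growth equal to vehicle treated cultures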; settings: S. cerevisiae cln2 rad14 strain, hits give high values
Method in brief: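 cln2 rad14 yeast strain; compound exposure; growth inhibition read vs vehicle controls.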

[5] = NCI Yeast Anticancer Drug Screen. Data for the bub3 strain (AID 167); settings: S. cerevisiae bub3 mutant strain, hits give high values
Method in brief: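 Whole-cell yeast assay. The mutant strain was incubated with compounds, and growth inhibition was determined by comparison with vehicle-treated cells.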

[6] = NCI Yeast Anticancer Drug Screen. Data for the wt2 strain (AID 169);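 further: 0% = growth of vehicle-treated yeast cultures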; settings: S. cerevisiae wt2 strain growth inhibition, hits give high values
Method in brief: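 Read-out: growth inhibition versus vehicle-treated control cultures after compound exposure of the yeast strain.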

[7] = NCI Yeast Anticancer Drug Screen. Data for the mlh1 strain (AID 171);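 further: 0% = growth of vehicle-treated control cultures of the same strain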; settings: S. cerevisiae mlh1 strain growth inhibition, hits give high values
Method in brief: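 Read-out: growth inhibition versus vehicle controls. Strain: engineered yeast with a defined DNA repair or cell cycle defect, compound-treated.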

[8] = NCI Yeast Anticancer Drug Screen. Data for the sgs1 strain (AID 173);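 further: 0% = growth of vehicle-only control cultures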; settings: S. cerevisiae sgs1 mutant, hits give high values
Method in brief: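 Read-out: yeast growth inhibition relative to vehicle controls, following compound exposure of a strain with a defined DNA repair/cell cycle alteration.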

[9] = NCI Yeast Anticancer Drug Screen. Data for the mlh1 rad18 strain (AID 175); settings: S. cerevisiae mlh1 rad18 strain growth inhibition, hits give high values
Method in brief: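 Yeast w/ defined DNA-repair lesions; compound exposure; growth vs vehicle controls → % inhibition.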

[10] = NCI Yeast Anticancer Drug Screen. Data for the rad18 strain (AID 177); settings: S. cerevisiae rad18 mutant growth inhibition, hits give high values
Method in brief: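 Readout: growth inhibition vs vehicle controls. Cells: genetically altered yeast strain, DNA repair defect.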

[11] = NCI Yeast Anticancer Drug Screen. Data for the rad52 strain (AID 147);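 further: 0% = growth of vehicle-treated control cultures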; settings: S. cerevisiae rad52 mutant growth inhibition, hits give high values
Method in brief: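 Read-out: growth inhibition versus vehicle-treated controls. Cells were a DNA repair-deficient yeast strain treated with compounds.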

[12] = NCI Yeast Anticancer Drug Screen. Data for the wt1 strain (AID 149);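 further: 0% = growth of vehicle-treated wt1 cultures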; settings: S. cerevisiae wt1 strain (SPY 50644) growth inhibition, hits give high values
Method in brief: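 Measured: growth of wt1 yeast under compound versus vehicle treatment, reported as inhibition.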

[13] = NCI Yeast Anticancer Drug Screen. Data for the rad50EPP+ strain (AID 151);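 further: 0% = growth of vehicle-treated control cultures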; settings: S. cerevisiae rad50 mutant strain, hits give high values
Method in brief: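 Growth inhibition read against vehicle controls in rad50EPP+ yeast, a strain altered in DNA damage repair, after compound exposure.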

[14] = NCI Yeast Anticancer Drug Screen. Data for the rad50 strain (AID 155);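 further: 0% = growth of vehicle-only cultures of the same strain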; settings: S. cerevisiae rad50 strain growth inhibition, hits give high values
Method in brief: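 Growth of the mutant yeast was measured after compound exposure and referenced to vehicle-treated cultures.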

[15] = NCI Yeast Anticancer Drug Screen. Data for the rad14 strain (AID 159);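 further: 0% = growth of vehicle-treated control cultures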; settings: S. cerevisiae rad14 strain growth inhibition, hits give high values
Method in brief: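 Here, inhibition of yeast growth was measured after compound exposure, using a strain with a genetic defect in DNA damage repair and vehicle-treated cultures as the reference.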

[16] = at 5.0 µM (retest, dose inferred, filed as 0.5)
[17] = at 50.0 µM (retest, dose inferred, filed as 5.0)

Measured: growth inhibition

O=[N+]([O-])c1c(/C=N/Nc2ccccc2)oc(-c2ccc3c(c2)OCO3)c1-c1ccc2c(c1)OCO2
active: [1]; at 100.0 µM 81% | [2]; [16] 87% | [2]; [17] 87% | [2]; at 50.0 µM 83% | [3]; at 100.0 µM 77% | [4]; at 50.0 µM 86.8% | [5]; at 50.0 µM 82.5% | [6]; at 100.0 µM 88% | [7]; at 100.0 µM 73% | [8]; at 100.0 µM 89% | [9]; at 50.0 µM 84.2% | [10]; at 100.0 µM 87%
inactive: [3]; at 1.2 µM -1% | [3]; at 3.7 µM 4% | [3]; at 11.0 µM 9% | [3]; at 33.0 µM 46% | [4]; [16] -17% | [4]; [17] -17% | [5]; at 1.2 µM -9% | [5]; at 3.7 µM -8% | [5]; [16] -21% | [5]; at 11.0 µM 8% | [5]; at 33.0 µM 39% | [5]; [17] -21% | [5]; at 100.0 µM 60% | [6]; at 1.2 µM 0% | [6]; at 3.7 µM 1% | [6]; at 11.0 µM 5% | [6]; at 33.0 µM 44% | [7]; at 1.2 µM -3% | [7]; at 3.7 µM -2% | [7]; at 11.0 µM 3% | [7]; at 33.0 µM 36% | [8]; at 1.2 µM -2% | [8]; at 3.7 µM -2% | [8]; at 11.0 µM 7% | [8]; at 33.0 µM 65% | [9]; [16] 38% | [9]; [17] 38% | [10]; at 1.2 µM -8% | [10]; at 3.7 µM -5% | [10]; at 11.0 µM 8% | [10]; at 33.0 µM 69%

COc1ccc(N2CN(C)CSC2=S)cc1
inactive: [11]; at 1.2 µM -27% | [11]; at 3.7 µM -11% | [11]; at 11.0 µM -1% | [11]; at 33.0 µM 43% | [12]; at 1.2 µM -18% | [12]; at 3.7 µM -14% | [12]; at 11.0 µM -22% | [12]; at 33.0 µM -1% | [12]; at 100.0 µM 58% | [13]; at 1.2 µM -36% | [13]; at 3.7 µM 10% | [13]; at 11.0 µM 58% | [14]; at 1.2 µM -20% | [14]; at 3.7 µM 3% | [14]; [16] 61% | [14]; at 11.0 µM 25% | [14]; at 33.0 µM 63% | [14]; at 50.0 µM 10.6% | [1]; at 1.2 µM -17% | [1]; at 3.7 µM -29% | [1]; at 11.0 µM -22% | [1]; at 33.0 µM -2% | [1]; at 50.0 µM 8.85% | [2]; [16] -20% | [2]; [17] 59% | [3]; at 1.2 µM -23% | [3]; at 3.7 µM -23% | [3]; at 11.0 µM -39% | [3]; at 33.0 µM -9% | [3]; at 100.0 µM 24% | [4]; [16] 22% | [4]; [17] 59% | [5]; at 1.2 µM -12% | [5]; at 3.7 µM -11% | [5]; [16] 35% | [5]; at 11.0 µM -12% | [5]; at 33.0 µM 32% | [6]; at 1.2 µM -25% | [6]; at 3.7 µM -15% | [6]; at 11.0 µM -22% | [6]; at 33.0 µM -7% | [6]; at 100.0 µM 58% | [8]; at 1.2 µM -43% | [8]; at 3.7 µM -41% | [8]; at 11.0 µM -39% | [8]; at 33.0 µM 7% | [10]; at 1.2 µM -67% | [10]; at 3.7 µM -64% | [10]; at 11.0 µM -53% | [10]; at 33.0 µM -41% | [10]; at 100.0 µM 52%
active: [11]; at 100.0 µM 72% | [13]; at 33.0 µM 81% | [13]; at 100.0 µM 90% | [14]; [17] 95% | [14]; at 100.0 µM 83% | [1]; [16] 73% | [1]; [17] 96% | [1]; at 100.0 µM 75% | [5]; [17] 83% | [5]; at 100.0 µM 73% | [8]; at 100.0 µM 71%

CC1=CC2C(C(C)C)CC1C1C(=O)OC(=O)C21 (stereo not drawn)
inactive: [11]; at 1.2 µM -12% | [11]; at 3.7 µM -14% | [11]; at 11.0 µM -2% | [11]; at 33.0 µM 20% | [13]; at 1.2 µM -8% | [13]; at 3.7 µM -20% | [13]; at 11.0 µM 10% | [13]; at 33.0 µM 33% | [13]; at 100.0 µM 49% | [14]; at 1.2 µM -13% | [14]; at 3.7 µM -16% | [14]; [16] -127% | [14]; at 11.0 µM -12% | [14]; at 33.0 µM 24% | [1]; at 1.2 µM -1% | [1]; at 3.7 µM 0% | [1]; [16] -42% | [1]; at 11.0 µM -2% | [1]; at 33.0 µM 2% | [1]; at 100.0 µM 37% | [15]; at 1.2 µM -2% | [15]; at 3.7 µM 4% | [15]; at 11.0 µM 13% | [15]; at 33.0 µM 24% | [2]; [16] -60% | [2]; [17] 25% | [2]; at 50.0 µM 13.6% | [3]; at 1.2 µM -7% | [3]; at 3.7 µM -11% | [3]; at 11.0 µM -10% | [3]; at 33.0 µM -9% | [3]; at 100.0 µM 16% | [4]; [16] -53% | [4]; [17] 47% | [4]; at 50.0 µM 13.4% | [5]; at 1.2 µM -6% | [5]; at 3.7 µM -6% | [5]; [16] -71% | [5]; at 11.0 µM -9% | [5]; at 33.0 µM -6% | [5]; [17] 66% | [5]; at 100.0 µM 50% | [6]; at 1.2 µM -8% | [6]; at 3.7 µM -2% | [6]; at 11.0 µM 11% | [6]; at 33.0 µM 36% | [7]; at 1.2 µM -16% | [7]; at 3.7 µM -7% | [7]; at 11.0 µM -6% | [7]; at 33.0 µM 10% | [7]; at 100.0 µM 56% | [8]; at 1.2 µM -14% | [8]; at 3.7 µM -10% | [8]; at 11.0 µM 7% | [8]; at 33.0 µM 27% | [9]; [16] -140% | [10]; at 1.2 µM -9% | [10]; at 3.7 µM -6% | [10]; at 11.0 µM -6% | [10]; at 33.0 µM 3% | [10]; at 100.0 µM 69%
active: [11]; at 100.0 µM 71% | [14]; [17] 83% | [14]; at 50.0 µM 86.7% | [14]; at 100.0 µM 81% | [1]; [17] 86% | [1]; at 50.0 µM 76.5% | [15]; at 100.0 µM 78% | [5]; at 50.0 µM 70.8% | [6]; at 100.0 µM 86% | [8]; at 100.0 µM 88% | [9]; [17] 77% | [9]; at 50.0 µM 76.4%

— PubChem BioAssay (NCI)
